Assay outcomes deposited in PubChem by National Center for Advancing Translational Sciences (NCATS).
GLP-1R agonist – qHTS of GLP-1 Receptor Agonists | Glucagon-like peptide 1 receptor (Homo sapiens), P43220 | HEK293 GLP-1R CRE-luciferase, luminescence, 4-6 h; cells express a hypersensitive GLP-1R form | Potency, µM (top dose mostly 45.6 µM), for inactives: top-dose activation, hits mostly activators | 380,000 compounds, 0.007% hits | AID 624172, 2012; note: % of control where 0% means no effect
Target sequence (P43220 whole entry, looked up): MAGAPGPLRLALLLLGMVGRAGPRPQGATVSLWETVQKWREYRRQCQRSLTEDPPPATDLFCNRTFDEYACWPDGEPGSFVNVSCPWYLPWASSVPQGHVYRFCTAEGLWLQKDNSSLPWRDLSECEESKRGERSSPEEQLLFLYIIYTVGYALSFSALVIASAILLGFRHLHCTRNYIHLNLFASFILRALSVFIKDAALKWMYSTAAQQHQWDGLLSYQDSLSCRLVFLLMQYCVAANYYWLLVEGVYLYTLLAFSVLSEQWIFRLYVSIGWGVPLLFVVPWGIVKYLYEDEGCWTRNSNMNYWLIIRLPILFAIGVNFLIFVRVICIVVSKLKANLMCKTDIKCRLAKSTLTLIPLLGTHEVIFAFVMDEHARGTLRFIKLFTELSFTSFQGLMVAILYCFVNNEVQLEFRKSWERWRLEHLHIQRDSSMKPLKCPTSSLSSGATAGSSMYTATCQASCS
GLP1R inv ag – qHTS of GLP-1 Receptor Inverse Agonists (Inhibition Mode) | HEK293 GLP-1R CRE-luciferase, luminescence, 24 h; GLP-1R form is constitutively active | Potency, µM (top dose mostly 38.3 µM), without a hit: at the highest dose activity change, negative = inhibition, usual class: inhibitors | 410,000 compounds, 1.6% hits | Glucagon-like peptide 1 receptor (Homo sapiens), P43220; note: % is set by controls: 0 for no effect and ±100 for the full control effect; nearly all actives have a fitted effect of over 55% in size
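HEK293 cells stably co-expressing constitutively active GLP-1R and a cAMP-responsive luciferase reporter were seeded in DMEM with 10% Nu serum, given compounds after 12 h, and incubated 24 h at 37 deg C. Luminescence was then read.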
GLP1R cytotox – qHTS of GLP-1 Receptor Inverse Agonists: Cytotox Screen. HEK293 cAMP-luciferase reporter cells, luminescence, 24 h. Potency, µM (highest dose often 38.3 µM), for inactives: top-dose activity change, negative = inhibition, most hits filed as inhibitors. 410,000 compounds, 0.13% hits;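 note: loss of luciferase light is scored as toxicity; % is set by controls: 0 for no effect and ±100 for the full control effect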
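A 23 nL compound transfer followed 12 hours of cell culture at 37 deg C; exposure then lasted 24 hr. Luciferase assay detection reagent was dispensed and plates read for luminescence after a 12 min room-temperature wait.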
PTHR1 ag – qHTS for PTHR1 Agonists: Primary Screen; Parathyroid hormone/parathyroid hormone-related peptide receptor (Homo sapiens), Q03431; HEK293 GP2 PTHR1 cells, GloSensor cAMP luminescence, 1 h; Potency, µM (titrated, usually from 115 µM), for inactives: at the highest dose activation, most hits filed as activators; 410,000 compounds, 0.075% hits; note: nearly all actives have a fitted effect of over 55% in size
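HEK-293-derived GP2 cells expressing PTHR1 and a GloSensor cAMP reporter, 3,000/well, plated overnight, given luciferin plus IBMX (each 0.5 mM as added) for 1 h at 37 °C, then compound for 1 h at 37 °C. Luminescence was read after 15 min at room temperature.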
* = called active by the depositor; i = inactive; u = inconclusive; x = no result given; [ ] = remark or other dose. Compounds with a hit are over-represented: about 1.7% of the library has one in this group of screens. Calls come from the whole dose curve; as a rule, active = well fitted curve in the direction sought with a large enough effect; inconclusive = small, poorly fitted or top-dose-only effect, or another doubt; inactive = no such curve, though single readings can be large; an effect the other way counts as inactive or inconclusive. Potency is the fitted concentration of half-maximal effect.

SMILES	GLP-1R agonist	GLP1R inv ag	GLP1R cytotox	PTHR1 ag
CC(C)c1ccccc1OCC(=O)NC1CCCc2ccccc21 (configuration not stated)	9%	u	0%[1.53 µM]	i
O=C(CCc1ccc(S(=O)(=O)NC2CCCCC2)cc1)N(Cc1ccccc1)Cc1ccccc1	-4%	8.9µM*	-1%	-6%[57.5 µM]
O=C(CCNS(=O)(=O)c1ccc2c(c1)CCN2C(=O)C1CC1)Nc1ccc(Cl)cc1	20%	0%	1%	-34%
CCCCCCNC(=O)c1cccc(-c2ccc(C)c3ccccc23)n1	9%	11µM*	0%	-3%
CC12CCC(=O)N1C(C(=O)Nc1nc3ccc(S(C)(=O)=O)cc3s1)CS2 (configuration not stated)	4%	14%	-4%	i
Cc1ccccc1C(=O)Nc1cc(-c2cc(C(C)(C)C)oc2C)nn1C	23%	10µM*	-9%	-43%
Cc1ccc(CN2CCC(Oc3cccc(C(=O)N(C)CCN(C)C)c3)CC2)cc1C	5%	4µM*	u	i
Fc1cccc(NC(=S)NCc2ccccc2Cl)c1	-1%	10µM*	-92%	-21%
Cc1ccc(C(CC(=O)NCC2(c3ccccc3)CCCC2)c2ccccc2)c(O)c1 (configuration not stated)	x	u	u	-1%
O=C(O)c1cccc(COc2ccc3c(c2)CCC3)c1	-6%	u	1%	-52%
Cc1cccc(CSCCNC(=O)Nc2ccccc2)c1	-3%	u	-20%	-11%
CCC(C)(C)c1ccc(CC(C)CN2C[C@@H](C)O[C@@H](C)C2)cc1 (some centres not stated)	-2%	x	x	x
CCOC(=O)c1sc(=S)n(Cc2ccccc2)c1C	16%	8.9µM*	-14%	i
COc1ccc(S(=O)(=O)N(C)C)cc1NCC(=O)Nc1ccc(Br)c(C)c1	9%	11µM*	-7%	-92%
Cc1ccc(NS(=O)(=O)c2cc(NC(=O)c3ccc4c(c3)NC(=O)CS4)ccc2Cl)c(C)c1	-3%	2.5µM*	u	-90%
CCCCNS(=O)(=O)c1ccc2nc(-c3cccnc3)cc(C(=O)NCCCOC(C)C)c2c1	x	4%	2%	-26%
CN(C)CCCNC(=O)c1ccc(-c2nc(-c3ccc(Cl)cc3)cs2)cc1	-5%	6.3µM*	u	i
CN1CCN(c2ccc(NC(=O)CSc3nnnn3-c3ccccc3F)cc2)CC1	-1%	2.8µM*	-9%	i
COc1ccc([C@@H]2[C@@H]3C(=O)N(C(C)(C)C)C(=O)[C@@H]3[C@]3(Cc4ccc(Cl)cc4)C(=O)N(c4ccc(Br)cc4)C(=O)N23)cc1	0%	10µM*	-5%	-8%
O=C(CSc1nc2ccccc2c(=O)n1-c1ccccc1)N1CCc2ccccc2C1	19%	-19%	-3%	i
O=C(COC(=O)c1cccc(OC(F)F)c1)Nc1cc(S(=O)(=O)N2CCCC2)ccc1Cl	2%	15%	-14%	-33%
Cc1ccc(CNC(=O)c2nn(C)c3c2CSc2ccc(C)cc2-3)cc1	x	u	0%	-15%
CC(O)CNc1nc2sc3c(c2c(=O)n1CCc1ccccc1)CCCCC3 (configuration not stated)	20%	4.5µM*	u	-47%
Cc1ccc(C)c(N2CCN(C(=O)c3ccc4c(=O)n5c(nc4c3)CCCCC5)CC2)c1	-4%	1.8µM*	-11%	-82%
CCC1=Nc2cc(C(=O)NC3CCCC3)ccc2Sc2ccc(Cl)cc21	x	u	u	12%
SMILES	GLP-1R agonist	GLP1R inv ag	GLP1R cytotox	PTHR1 ag
COc1ccc(C2C(C#N)=C(N)Oc3cc(C)[nH]c(=O)c32)cc1OC (configuration not stated)	-1%	3%	-2%	8%
O=S(=O)(NCC(c1ccco1)N1CCN(c2ccc(F)cc2)CC1)c1ccc(F)cc1 (configuration not stated)	2%	10µM*	9%	i
COc1ccc(/C=C/C(=O)Nc2ccc(Cl)c(Cl)c2)cc1OC	x	8.9µM*	u	-45%
COc1ccc(/C=N\NC(=O)c2ccccc2F)cc1COc1ccc(F)cc1F	u	u	u	-19%
CCOC(=O)C1(Cc2ccc(OC)cc2)CCN(C(=O)c2ccc3[nH]ccc3c2)CC1	1%	4.5µM*	-12%	-32%
CCN(CC(=O)Nc1ccccc1C(F)(F)F)C(=O)c1cc(-c2cccs2)nn1-c1ccccc1	0%	u	7%	-38%
CCCCCCN1C[C@@H](n2cc(C3CC3)nn2)[C@H](O)C[C@@H]1c1ccc(OC)cc1	4%	u	-25%	-50%
CCC(=O)c1ccc(N2CCN(C(=O)c3ccccc3F)CC2)c(F)c1	12%	3%	0%	-18%
COc1cccc(Cn2c(SCC(=O)N(C)c3ccccc3)nc3ccccc32)c1	x	u	-4%	-35%
CC(=O)N1c2ccccc2S(=O)(=O)c2c1ccc1ccccc21	-3%	-12%	-12%	-2%
CC(OC(=O)c1cc(=O)[nH]c2ccccc12)C(=O)NC1CCCCC1C (configuration not stated)	-5%	11%	3%	i
O=S(=O)(NC1c2cccc3cccc(c23)C1N1CCNCC1)c1ccccc1 (configuration not stated)	4%	10µM*	-25%	i
CC1CN(c2ncnc3c2c(-c2ccccc2)cn3-c2ccc(F)cc2)CC(C)O1 (configuration not stated)	12%	4µM*	6%	-23%
CC/C(=N\NC(=O)c1nnn(-c2nonc2N)c1-c1cccs1)c1ccccc1	7%	7.9µM*	4%	i
O=C(c1ccccc1)N1CCCCC1	5%	-3%	6%	i
CCOc1cc(CNCc2ccncc2)cc(Br)c1OCc1ccc(F)cc1	10%	10µM*	-13%	-27%
CC(C)Oc1ccc(CN2CCCC(CO)(Cc3ccc(F)cc3)C2)cc1 (configuration not stated)	14%	11µM*	-15%	-9%
COc1ccccc1-c1nnc(SCC(=O)NC2CCCCC2)n1C	11%	3%	-4%	i
O=C(N/C(=C\c1ccccc1)C(=O)N1CCOCC1)c1ccc(Br)o1	9%	-29%	18%	i
